Reference: PubChem BioAssay AID2501 (Southern Research Specialized Biocontainment Screening …, 2010)
Several values for one entry are separate records, joined by “and”; a condition that tells them apart may be missing. Equal entries are not always repeated. The whole screen tested about 2,200 compounds, of which about 1,200 (55%) were called active. No cut-off is given here; in the data, nearly all actives have IC50 up to about 92 µM. So high a share suggests a set chosen from earlier hits. Some of the results follow.

Test: counter assay for TAg ATPase ADP read-out – biochemical, ADP-Hunter, fluorescence, counter-screen (AID 2501);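 note: purified T antigen ATPase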;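 for inhibition: 0% = enzyme with vehicle and 100% = reference inhibitor wells; higher means more inhibition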
Details: series mostly up to 100 µM; inhibition: at the top concentration

Compound | inhibition | IC50
Cc1c(/C=N/NC(=O)c2ccc(O)cc2)c2ccccn2c1C(=O)c1ccc(F)cc1 | -8.33% (inactive) | –
COc1ccc(Nc2nc(-c3ccc4c(c3)NC(=O)CO4)cs2)cc1 | 23.8% (inactive) | –
Cc1nc(C)c(-c2csc(Nc3ccc(N)cc3)n2)s1 | – | 7.48 µM (active)
O=C1NN(c2ccccc2)C(=O)/C1=C/c1ccc(-c2cccc(C(=O)O)c2)o1 | – | 14.1 µM (active)
O=C(Nc1nc(-c2ccco2)c(-c2ccco2)s1)c1cnccn1 | 21.5% (inactive) | –
Cc1cc(C)c2c(=O)n(CC(=O)NCCCN3CCN(c4ccccc4F)CC3)sc2n1 | 8.21% (inactive) | –
O=S(=O)(Nc1cccc(-c2cn3ccsc3n2)c1)c1ccc(F)cc1 | 3.14% (inactive) | –
O=C(O)[C@H]1CCCC[C@H]1C(=O)Nc1ccc(Nc2ccccc2)cc1 | – | 3.86 µM (active)
COc1ccc(N2CCC(CNC(=S)Nc3c(C)cc(C)cc3C)C2)cc1 (stereo unspecified) | – | 12.1 µM (active)
COc1cc(/C=N/Nc2nc3ccccc3o2)cc(OC)c1O | – | 6.58 µM (active)
O=C(OCCCN1CCOCC1)c1ccc(O)c(O)c1 | – | 9.99 µM (active)
Cc1sc2nc(CSc3ccc([N+](=O)[O-])cc3)[nH]c(=O)c2c1C | -14.9% (inactive) | –
Oc1ccc(NC(=S)Nc2ccccc2)cc1 | – | 4.74 µM (active) and 4.32 µM (active)
COc1ccc(-c2cc(=Nc3c(C)n(C)n(-c4ccccc4)c3=O)c3ccccc3o2)cc1 | 25.9% (inactive) | –
N#CC1=C(N)n2c(s/c(=C\c3ccco3)c2=O)=C(C#N)C1c1ccco1 (stereo unspecified) | 5.17% (inactive) | –
CCCC1=NN2C(=N)/C(=C\c3ccc(SCc4ccco4)o3)C(=O)N=C2S1 | 28.8% (inactive) | –
Cc1cc(N)ccc1N=Nc1c(C)n(C)n(-c2ccccc2)c1=O | – | 8.16 µM (active)
CCOC(=O)c1[nH]c2ccccc2c1NC(=S)Nc1cccc(C)c1C | – | 29 µM (active)
O=c1nc2s/c(=C\c3ccco3)c(=O)n2nc1Cc1ccc(F)cc1 | 5.11% (inactive) | –
O=c1c2ccccc2[nH]c2ccc(O)cc12 | – | 5.13 µM (active)
COc1cc(/C=N/N(C)C)cc(Br)c1O | – | 3.75 µM (active)
Cc1c(CC(=O)N2CCN(C(=O)C3COc4ccccc4O3)CC2)c(=O)oc2c(O)c(O)ccc12 (stereo unspecified) | – | 5.3 µM (active)
Nc1c(/C=C2/C=CC(=O)C(O)=C2)c(=O)nc2sc(CC(=O)N3CCCC3)nn12 | – | 8.26 µM (active)
c1coc(-c2nnc(-c3ccco3)nn2)c1 | 12.1% (inactive) | –
O=C(COc1ccc2c(-c3ccccc3)cc(=O)oc2c1)N[C@@H](Cc1c[nH]c2ccc(O)cc12)C(=O)O | – | 31.3 µM (active)
C=C(CC)C(=O)c1ccc(OCC(=O)O)c(Cl)c1Cl | 2.1% (inactive) | –

Compound | inhibition | IC50
O=C([C@H](Cc1ccccc1)NS(=O)(=O)c1ccc(Cl)cc1)N1CC[C@@]2(O)CCCC[C@H]2C1 | – | 18.9 µM (active)
O=C1ON=C(c2ccccc2)/C1=C/c1ccccc1 | 5.34% (inactive) | –
CCCCC(CC)CN=C(N)NC(N)=NCCCCCCN=C(N)NC(N)=NCC(CC)CCCC (stereo unspecified) | -22% (inactive) | –
CCSS(=O)(=O)c1cccc2cccnc12 | -2.66% (inactive) | –
CCOC(=O)Cn1cc(C#N)c(=O)[nH]c1=O | -7.22% (inactive) | –
C/C(=N\NC(=O)Cn1cc([N+](=O)[O-])cn1)c1ccc(O)cc1 | – | 10.7 µM (active)
COc1cccc(CN2CCNC(=O)C2CC(=O)NCc2cn3ccccc3n2)c1OC (stereo unspecified) | -27.3% (inactive) | –
Cc1ccc(C)c(-c2nc3ccc(N)cc3[nH]2)c1 | – | 4.86 µM (active)
CCCCn1nc(NS(=O)(=O)c2cccc3nonc23)c2cc3cccc(C)c3nc21 | – | 20.5 µM (active)
O=C(c1cccs1)N1CCN(C(=O)C2CCCO2)CC1 (stereo unspecified) | 18.1% (inactive) | –
Cc1cc(=O)oc2c(N)c(O)ccc12 | – | 2.9 µM (active)
COc1cc(/C=C2\SC(=S)N(NC(=O)c3cccnc3)C2=O)ccc1O | – | 6.17 µM (active)
O=C(O)CC1(Cc2nc(-c3cccs3)no2)CCCC1 | -32.7% (inactive) | –
N#CC1=C(N)C2=C(N3CCCCC3)CCCC2C1(C#N)C#N (stereo unspecified) | – | 8.2 µM (active)
CCOc1cc(/C=C2/NC(=O)N(CC(=O)OC)C2=O)ccc1O | – | 5.19 µM (active)
Nc1cc(S(=O)(=O)c2ccc(O)c(N)c2)ccc1O | – | 3.9 µM (active)
COc1ccc(NC(=O)N2CCCc3cc(C)ccc32)c(OC)c1 | -15.2% (inactive) | –
CSc1cccc(NC(=O)CN2C(=O)c3ccccc3S2(=O)=O)c1 | 14% (inactive) | –
Nc1c(-c2ccccc2)c(CN2CCOCC2)nn1-c1ccc(F)cc1 | -7.99% (inactive) | –
CCCOc1ccc(C(=O)N2CC3(CC(c4cccc(NC(=O)[C@@H]5CCC(=O)N5)c4)=NO3)C[C@H]2C(=O)NC2(C(N)=O)CC2)cc1 (stereo partly specified) | -28% (inactive) | –
Nc1ccc(-n2nncc2-c2ccc(Cl)cc2)cc1 | 28.3% (inactive) | –
Cc1c(C)n(Cc2ccccc2)c2ncnc(NN)c12 | -100% (inactive) | –
Nc1c(C=C2C=CC(=O)C=C2)c(=O)nc2sc(CC(=O)N3CCCCC3)nn12 | – | 12.5 µM (active)
COc1cc(CNc2ccc3c(c2)CCC3)cc(OC)c1O | – | 11.4 µM (active)
Oc1ccc(-c2cn3ccccc3n2)cc1 | – | 3.69 µM (active)
